Bioassay records: PubChem, National Center for Advancing Translational Sciences (NCATS)
This is a sample that favours compounds with a hit; in the whole collection about 19% have one here.
Shiga toxin inh: A qHTS for Small Molecule Inhibitors of Shiga Toxin; inhibition, % at 38.7 µM; actives 9.2% (n = 290,000); Vero cells, Shiga toxin protein synthesis inhibition reporter; in the data active = inhibition mostly above about 28%, no sharp cut-off; inactive = mostly below about 43%
Lassa entry inh: qHTS for Inhibitors of binding or entry into cells for Lassa Virus; Lassa virus pseudotype entry inhibition, cell reporter; Potency, µM (doses to about 37.9 µM), actives largely listed as inhibitors; actives 1.2% (n = 300,000); AID 540256, 2011; calls by dose curve; tested in HEK293 cells; also: nearly all actives have a fitted effect of over 50% in size
Pf growth 48h: Primary qHTS for delayed death inhibitors of the malarial parasite plastid, 48 hour incubation; Potency, µM (top dose mostly 28.7 µM), usual class: inhibitors; P. falciparum luciferase growth in erythrocytes, 48 h; AID 504832, 2011; actives 5.9% (n = 310,000)
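Growth was read as firefly luciferase luminescence after a 48 h, 37 C, 5% CO2 exposure of compounds to reporter-bearing P. falciparum cultures (0.1% parasitemia, 2% hematocrit final) in Albumax-supplemented RPMI 1640.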
Marburg entry inh: qHTS for inhibitors of binding or entry into cells for Marburg Virus; Marburg virus pseudotyped entry inhibition, cell reporter; Potency, µM (top dose mostly 37.8 µM), actives largely listed as inhibitors; actives 1.8% (n = 300,000); calls by dose curve; tested in HEK293 cells
Cycloheximide cs: Cycloheximide Counterscreen for Small Molecule Inhibitors of Shiga Toxin | max response, % | actives 12% (n = 300,000) | cell reporter, cycloheximide protein synthesis inhibition counterscreen; in the data active = max response mostly above about 13%, no sharp cut-off; inactive = mostly below about 14%; also: read at 38.3 µM for the half of the compounds with a filed dose
Pf growth 96h: Primary qHTS for delayed death inhibitors of the malarial parasite plastid, 96 hour incubation | P. falciparum luciferase reporter growth, 96 h | AID 504834, 2011 | actives 6.9% (n = 320,000) | Potency, µM (titrated, usually from 28.7 µM), most hits filed as inhibitors
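Two-generation exposure (96 h) targets delayed-death phenotype. Reporter parasites carrying integrated firefly luciferase, in red cells at 2% hematocrit and 0.05% parasitemia final, kept at 37 C, 5% CO2; luminescence loss indicates inhibition.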
Numbers stand for hits; – = inactive; ? = inconclusive; · = no result shown; ! = a repeat was not active; [ ] = another dose, or the depositor's remark. Unless noted, calls follow the shape of the dose curve; as a rule, active = well fitted inhibition curve with a large enough effect; inconclusive = small, poorly fitted or top-dose-only effect, or another doubt; inactive = no such curve, though single readings can be large or run the other way.

SMILES	Shiga toxin inh	Lassa entry inh	Pf growth 48h	Marburg entry inh	Cycloheximide cs	Pf growth 96h
CC(C)Sc1nc2c(c(=O)[nH]c(=O)n2C)n1Cc1ccc(Cl)cc1	–	?	?	–	–	13µM
O=[N+]([O-])c1ccc(COc2cccnc2)cc1	55.5	?	–	?	40.9	?
CC1=NN(CCc2ccccn2)C(=O)CC1	·	–	·	?	·	·
O=C(NCCCN1CCCC1=O)c1cc2c(s1)CCCCC2	73	·	–	·	49	–
Cc1ccc(C(=O)Nc2ccccc2Cl)cc1	·	?	–	?	37	–
c1coc(-c2nc(-c3ccco3)c(-c3ccco3)nc2-c2ccco2)c1	–	–	–	–	–	–
Cc1ccc(NC(=O)C(OC(=O)c2ccc(F)cc2)c2ccccc2)cc1Cl (stereo not drawn)	–	–	?	?	–	–
CCOc1ccc(CNC(=O)C(C)n2ccc3cc(S(=O)(=O)N4CCCC4)ccc32)cc1 (stereo not drawn)	–	·	?	·	–	?
Cc1ccc(OCC(=O)NC(C)c2ccc(Cl)c(Cl)c2)c([N+](=O)[O-])n1 (stereo not drawn)	–	·	–	–	–	–
O=C1NCCCC1C(=O)NCCNC(=O)C(F)(F)F (stereo not drawn)	–	–	–	–	–	–
Cc1ccc(C)c(N2N=C(C(=O)O)CCC2=O)c1	–	–	–	–	–	–
N#Cc1cc[n+](CC(=O)c2ccc(NC(=O)c3ccccc3)cc2)cc1	–	·	4.15µM	·	–	3.29µM
Cc1ccc(CN2CCC(C(=O)Nc3ccc(Oc4cccnc4)cc3)CC2)cc1	–	?	10.4µM	?	–	–
N/C(=N\OC(=O)c1ccco1)c1cccnc1	109	–	–	–	34	–
O=C(O)c1ccc(S(=O)(=O)/N=C2\C=C(Nc3ccccc3F)C(=O)c3ccccc32)cc1	–	?	2.6µM	?	–	?
Cc1ccnc(Nc2nc(-c3c(C)nc4sccn34)cs2)c1	–	–	3.3µM	–	32	?
Cc1cc2c(cc1C)C(=O)C(Br)=C(N)C2=O	·	–	·	–	·	·
Cc1ccc(OCC(=O)NNC(=O)c2cc3ccccc3o2)cc1C	–	–	–	–	–	12µM
CNC(=O)Oc1ccc2c(c1)[C@]1(C)CCN(C)C1N2C (stereo partly drawn)	·	·	13µM	·	·	15µM
Cc1ccc(N=C2NC(=O)S/C2=C\c2ccco2)cc1	49	–	?	–	18	?
COc1ccc(OC)c(Cc2nnc(CCC(=O)NC3CCCCC3)o2)c1	29	·	–	·	25	13µM
Cc1coc2c1C(=O)C(=O)c1c-2ccc2c(C)cccc12	35	·	?	·	18	?
CNc1ccc2c3c(cccc13)C(=O)N(C)C2=O	–	·	–[0.00184 µM]	·	–	–
Cc1ccc(C(=O)Nc2ccc(O)cc2C(=O)O)cc1C	–	?	·	–	–	–
COc1ccccc1OCCCn1c(=O)oc2ccc(C)cc21	–	–	–	–	–	·
SMILES	Shiga toxin inh	Lassa entry inh	Pf growth 48h	Marburg entry inh	Cycloheximide cs	Pf growth 96h
NCC(c1ccccc1)(c1ccccc1)c1ccccc1	–	–	?	7.9µM	–	?
O=C(O)c1ccccc1-c1ccccc1C(=O)Nc1ccc2c(c1)CCC2	·	–	–	?	–	?
Cc1c(Cl)cccc1NC(=S)NCC(C)C	–	?	?	–	–	3.3µM
Cn1c(SCC(=O)N/N=C/c2cc([N+](=O)[O-])ccc2O)nnc1-c1ccccc1	–	?	?	?	–	?
c1ccc(CNc2ccc(CNc3ncn[nH]3)cc2)cc1	–	–	–	–	18.3	–
O=C(CSc1nc(-c2ccc(F)cc2)cs1)Nc1ccccn1	–	–	–	?	–	–
O=C(CCc1nnc(CCc2c[nH]c3ccccc23)o1)NC1CCC1	180	·	–	·	53	–
C=CCNCCCCOc1ccc(OCc2ccccc2)cc1	59.6	·	–	·	47.9	–
Cn1c(=O)c2cn(-c3ccc4c(c3)OCCO4)cc2n(C)c1=O	–	–	–	?	67.1	?
CC(=O)c1cccc(CN2CCC(C(=O)Nc3ccc(-c4cccc(C)c4)cc3)CC2)c1	–	–	4.15µM	?	–	–
COc1ccc(CCNC(=O)CSc2ccccc2)cc1OC	–	–	–	–	–	–
COc1cc(/C=N/Nc2ccc(Cl)c(C(=O)O)c2)ccc1OC(=O)c1cccs1	–	–	–	–	–	–
COc1ccc(N2C(=O)CC(N(C)CCc3ccc(OC)c(OC)c3)C2=O)cc1 (stereo not drawn)	–	–	9.3µM	–	–	–
O=c1oc(-c2cc3ccccc3o2)nc2sc3c(c12)CCCC3	–	?	–	?	–	–
Cc1ccc(C(=O)NCC(=O)OC(C)C(=O)Nc2ccc(N(C)C)cc2)cc1C (stereo not drawn)	–	–	–	–	–	–
CCN(C(=O)/C=C/c1ccc(OC)cc1)C1CCCCC1	–	–	–	–	12	?
CCn1cc(S(=O)(=O)c2ccc(C)cc2C)c(=O)c2cc(F)c(N3CCCCC3)cc21	·	–	·	·	·	·
O=C(CN1CCOCC1)Nc1ccc(C2CCCCC2)cc1	–	?	–	–	38.9	·
N=C(N)SCc1nc2ccccc2c(=O)n1-c1ccccc1Cl	81	–	–	?	50	?
O=C(Nc1ccncc1)Nc1cccc(C(F)(F)F)c1	–	·	?	·	–	?
O=C(c1ccc2ncsc2c1)N1CCN(c2nc3ccccc3s2)CC1	–	?	–	–	–	–
CC1CN(CCCCOc2ccc3ccccc3c2)CC(C)O1 (stereo not drawn)	–	–	–	?	22.1	–
CC(C)COC(=O)Nc1nnc(SCc2ccccc2F)s1	–	?	–	?	–	?
C=C(C)[C@H]1CN[C@H](C(=O)O)[C@H]1CC(=O)O	47.0!	–	–	–	–	–
CC(=O)c1ccc(NC(=O)c2ccc3nc(-c4ccco4)c(-c4ccco4)nc3c2)cc1	–	–	11.7µM	?	–	·
SMILES	Shiga toxin inh	Lassa entry inh	Pf growth 48h	Marburg entry inh	Cycloheximide cs	Pf growth 96h
O=C(NCc1ccccn1)c1c(Cl)cccc1Cl	–	–	–	–	–	–
Cc1ccc(Nc2nc(N)nc(CSc3nccn3C)n2)cc1	69	?	–	?	52	·
CC(=O)Nc1cccc(C(=O)OC(C(=O)c2ccc(C)c(C)c2)c2ccccc2)c1 (stereo not drawn)	–	?	?	?	–	10.4µM
CCOP(=O)(OCC)c1nc(-c2ccc(Cl)cc2Cl)oc1N1CCCCC1	–	6.3µM	?	?	–	?
Cc1sc2ncn(CC(=O)Nc3ccc(F)cc3F)c(=O)c2c1S(=O)(=O)N1CCC(C)CC1	·	–	·	–	·	·
CCc1ccc(-c2ccc3nnc(SCC(N)=O)n3n2)cc1	–	·	–	·	–	–
COc1ccc(N)c2c1C(=O)c1ccccc1C2=O	60	?	–	–	51	?
Cc1c(OC(=O)N(C)C)ccc2c1O/C(=C\c1ccco1)C2=O	91	–	–	?	47	–
Cc1cc(C)nc(Nc2ccc(C(=O)O)cc2)n1	–	–	·	–	–	–
